Source: the supplement of paper PMC4466140

B1: unnamed (peptide)
chain: MPAPPPPPPPPPGAF

What follows are binders tested against AgAbp1 (assay: SPOT peptide array binding signal intensity (averaged, normalized) (arbitrary units (background-subtracted, floor 0; scale differs between SH3 domains)); higher = stronger binding of the SH3 domain to the peptide).
In short: (§1)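 Binding signal is given in arbitrary units that differ between domains and is the normalized, background-subtracted spot intensity averaged across replicates. Each GST-SH3 fusion from one of four yeast species was made in E. coli BL21(DE3), purified on glutathione Sepharose and incubated at 10 μg/ml overnight at 4°C on cellulose-bound synthetic 15-mer peptides in which cysteines were replaced by serines. Detection used anti-GST antibody, an HRP anti-mouse secondary and luminol, followed by imaging and Genespotter quantification.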

| Binder | SPOT peptide array binding signal intensity |
| --- | --- |
| B1 | ≤ 0 |

The binders below were run against AgBbc1 in the same assay as above.
In short: as §1

| Binder | SPOT peptide array binding signal intensity |
| --- | --- |
| B1 | 3.81e-06 |

What follows are binders tested against AgBem1-D1 in the same assay as above.
In short: as §1

| Binder | SPOT peptide array binding signal intensity |
| --- | --- |
| B1 | ≤ 0 |

These binders were tested against AgBzz1-D1 in the same assay as above.
In short: as §1

| Binder | SPOT peptide array binding signal intensity |
| --- | --- |
| B1 | ≤ 0 |

These binders were tested against AgBzz1-D2 in the same assay as above.
In short: as §1

| Binder | SPOT peptide array binding signal intensity |
| --- | --- |
| B1 | 19.5 |

Each binder was assayed against AgCyk3 in the same assay as above.
In short: as §1

| Binder | SPOT peptide array binding signal intensity |
| --- | --- |
| B1 | ≤ 0 |

These binders were tested against AgFus1 in the same assay as above.
In short: as §1

| Binder | SPOT peptide array binding signal intensity |
| --- | --- |
| B1 | ≤ 0 |

These binders were tested against AgHof1 in the same assay as above.
In short: as §1

| Binder | SPOT peptide array binding signal intensity |
| --- | --- |
| B1 | 51.2 |

The binders below were run against AgHse1 in the same assay as above.
In short: as §1

| Binder | SPOT peptide array binding signal intensity |
| --- | --- |
| B1 | ≤ 0 |

The binders below were run against AgLsb1 in the same assay as above.
In short: as §1

| Binder | SPOT peptide array binding signal intensity |
| --- | --- |
| B1 | ≤ 0 |

These binders were tested against AgLsb4 in the same assay as above.
In short: as §1

| Binder | SPOT peptide array binding signal intensity |
| --- | --- |
| B1 | ≤ 0 |

Each binder was assayed against AgMyo5 in the same assay as above.
In short: as §1

| Binder | SPOT peptide array binding signal intensity |
| --- | --- |
| B1 | 822 |

These binders were tested against AgNbp2 in the same assay as above.
In short: as §1

| Binder | SPOT peptide array binding signal intensity |
| --- | --- |
| B1 | ≤ 0 |

These binders were tested against AgRvs167 in the same assay as above.
In short: as §1

| Binder | SPOT peptide array binding signal intensity |
| --- | --- |
| B1 | ≤ 0 |

These binders were tested against AgSho1 in the same assay as above.
In short: as §1

| Binder | SPOT peptide array binding signal intensity |
| --- | --- |
| B1 | ≤ 0 |

What follows are binders tested against AgSla1-D1-D2 in the same assay as above.
In short: as §1

| Binder | SPOT peptide array binding signal intensity |
| --- | --- |
| B1 | ≤ 0 |

Each binder was assayed against AgSla1-D3 in the same assay as above.
In short: as §1

| Binder | SPOT peptide array binding signal intensity |
| --- | --- |
| B1 | 0.5 |

Each binder was assayed against CaAbp1-D1 in the same assay as above.
In short: as §1

| Binder | SPOT peptide array binding signal intensity |
| --- | --- |
| B1 | 18.5 |

What follows are binders tested against CaAbp1-D2 in the same assay as above.
In short: as §1

| Binder | SPOT peptide array binding signal intensity |
| --- | --- |
| B1 | ≤ 0 |

Each binder was assayed against CaBbc1 in the same assay as above.
In short: as §1

| Binder | SPOT peptide array binding signal intensity |
| --- | --- |
| B1 | 0.25 |

Each binder was assayed against CaBem1-D1 in the same assay as above.
In short: as §1

| Binder | SPOT peptide array binding signal intensity |
| --- | --- |
| B1 | 40 |

These binders were tested against CaBzz1-D1 in the same assay as above.
In short: as §1

| Binder | SPOT peptide array binding signal intensity |
| --- | --- |
| B1 | 970 |

The binders below were run against CaBzz1-D2 in the same assay as above.
In short: as §1

| Binder | SPOT peptide array binding signal intensity |
| --- | --- |
| B1 | 69.1 |

These binders were tested against CaCyk3 in the same assay as above.
In short: as §1

| Binder | SPOT peptide array binding signal intensity |
| --- | --- |
| B1 | ≤ 0 |

The binders below were run against CaFus1 in the same assay as above.
In short: as §1

| Binder | SPOT peptide array binding signal intensity |
| --- | --- |
| B1 | 33 |

Each binder was assayed against CaHof1 in the same assay as above.
In short: as §1

| Binder | SPOT peptide array binding signal intensity |
| --- | --- |
| B1 | ≤ 0 |

What follows are binders tested against CaHse1 in the same assay as above.
In short: as §1

| Binder | SPOT peptide array binding signal intensity |
| --- | --- |
| B1 | 4.62 |

Each binder was assayed against CaLsb1 in the same assay as above.
In short: as §1

| Binder | SPOT peptide array binding signal intensity |
| --- | --- |
| B1 | ≤ 0 |

Each binder was assayed against CaLsb4 in the same assay as above.
In short: as §1

| Binder | SPOT peptide array binding signal intensity |
| --- | --- |
| B1 | ≤ 0 |

These binders were tested against CaMyo5 in the same assay as above.
In short: as §1

| Binder | SPOT peptide array binding signal intensity |
| --- | --- |
| B1 | 66 |

What follows are binders tested against CaNbp2 in the same assay as above.
In short: as §1

| Binder | SPOT peptide array binding signal intensity |
| --- | --- |
| B1 | 29 |

Each binder was assayed against CaRvs167 in the same assay as above.
In short: as §1

| Binder | SPOT peptide array binding signal intensity |
| --- | --- |
| B1 | ≤ 0 |

These binders were tested against CaRvs167-3 in the same assay as above.
In short: as §1

| Binder | SPOT peptide array binding signal intensity |
| --- | --- |
| B1 | 2.75 |

These binders were tested against CaSho1 in the same assay as above.
In short: as §1

| Binder | SPOT peptide array binding signal intensity |
| --- | --- |
| B1 | 13.8 |

These binders were tested against CaSla1-D1-D2 in the same assay as above.
In short: as §1

| Binder | SPOT peptide array binding signal intensity |
| --- | --- |
| B1 | ≤ 0 |

What follows are binders tested against CaSla1-D3 in the same assay as above.
In short: as §1

| Binder | SPOT peptide array binding signal intensity |
| --- | --- |
| B1 | ≤ 0 |

Each binder was assayed against ScAbp1 in the same assay as above.
In short: as §1

| Binder | SPOT peptide array binding signal intensity |
| --- | --- |
| B1 | ≤ 0 |
